The results in this text go back to PubChem BioAssay AID602350 (Broad Institute, 2012).

Results with a measured potency or affinity are listed apart. Activity calls are given as the source filed them.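 How the source made its calls: active means absorbance falls by 30% or more versus neutral controls, with a potency fitted within twice the top valid dose; inconclusive means no clear call, values can overlap the other calls; inactive means change opposite to expected direction, plus the rest.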

For this assay, the target named is Protein disulfide-isomerase (Homo sapiens) (UniProt P07237). In words: PDI inhibitors, insulin aggregation turbidity, dose response, biochemical, absorbance, cherry-picked samples (AID 602350). The settings on record: recombinant PDI insulin aggregation, absorbance 650 nm, 90 min; series mostly up to 19.5 µM.
Protein disulfide-isomerase (Homo sapiens), sequence (P07237 whole entry, looked up): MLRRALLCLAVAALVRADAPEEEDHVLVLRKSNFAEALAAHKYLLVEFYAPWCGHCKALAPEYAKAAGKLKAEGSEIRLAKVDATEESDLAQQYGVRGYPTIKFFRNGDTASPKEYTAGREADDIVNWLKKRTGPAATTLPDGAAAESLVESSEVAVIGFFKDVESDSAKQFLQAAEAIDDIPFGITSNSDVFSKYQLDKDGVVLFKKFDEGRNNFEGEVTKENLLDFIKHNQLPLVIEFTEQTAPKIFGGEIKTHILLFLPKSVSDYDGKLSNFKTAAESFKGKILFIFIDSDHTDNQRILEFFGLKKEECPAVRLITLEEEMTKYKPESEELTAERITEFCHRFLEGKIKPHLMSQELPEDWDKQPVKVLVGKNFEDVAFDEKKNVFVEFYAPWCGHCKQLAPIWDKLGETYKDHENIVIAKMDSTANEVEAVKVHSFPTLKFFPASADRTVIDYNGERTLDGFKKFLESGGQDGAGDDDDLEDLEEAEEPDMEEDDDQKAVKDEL
As for `CCCCNC(=O)N1CCN(C(=O)C2CCCO2)CC1` (centres undefined), the outcome was inactive.

Take `CC1CCc2sc(C(=O)N/N=C/C3CCCCC3)cc2C1` (centres undefined): the result was inactive.

On to `CN(C)CCN(C(=O)c1ccc(S(=O)(=O)N2CCc3ccccc32)cc1)c1nc2ccc(F)cc2s1`, for which the result was inactive.

`CCCn1nnnc1NC(=O)c1cccs1`: the outcome was inactive.

`Cc1ccc(-c2cc(C(=O)NNC(=O)c3csc(N4CCOCC4)n3)c3ccccc3n2)cc1`: the result was inactive.

With `Cc1ccc(O)c(NC(=O)CSc2n[nH]c(-c3ccccc3)n2)c1`, the result was inactive.

As for `CN(CCC(=O)Nc1ccc(Br)cc1)Cc1ccccc1`, the outcome was inactive.

In the case of `C[C@@H]1CN([C@H](C)CO)C(=O)Cc2cc(NC(=O)Nc3ccccc3)ccc2O[C@@H]1CN(C)Cc1ccccc1`, the outcome was inactive.

Take `CCOc1ccc(C(=O)NCC(=O)OCC(=O)N(C)CC(=O)Nc2ccccc2CC)cc1OCC`: the outcome was inactive.

For `COc1ccc(Oc2ccc(/C=C/C(=O)c3ccc(O)cc3)cc2[N+](=O)[O-])cc1`, the result was inactive.

For `O=C(CSc1n[nH]c(-c2ccccc2)n1)Nc1ccccc1O`, the outcome was inactive.

Turning to `Cc1ccc(C)c(NS(=O)(=O)c2c(C)nn(C)c2C)c1`, the result was inactive.

For the molecule `CN(C)c1ccc(/C=C/C(=O)c2ccc(O)cc2)cc1[N+](=O)[O-]`, the result was inactive.

`FC(F)(F)c1cccc(NC(=S)NCc2ccccn2)c1`: the result was inactive.

Consider `CN(C1=NC(=O)C(CC(=O)Nc2ccc(Br)cc2)S1)c1ccc(O)cc1` (centres undefined), for which the result was inactive.

As to `Cc1nnc(SCc2cc(=O)oc3cc(O)ccc23)n1Cc1ccccc1`, the outcome was inactive.

As to `COCc1[nH][nH]c(=O)c1C=Nc1ccc(F)cc1F`, the outcome was inactive.

As to `CCCCn1c(SCC(=O)Nc2ccc(C)c(S(=O)(=O)N3CCOCC3)c2)nnc1C(CC)N(C)C` (centres undefined), the result was inactive.

As for `O=C(NC(=S)Nc1cccc(NC(=O)c2ccccc2)c1)c1cccc([N+](=O)[O-])c1`, the outcome was inactive.

`CCOc1ccc(NC(=O)CCc2nnc3ccc(N4CCN(C)CC4)nn23)cc1`: the outcome was inactive.

For `Cc1nc(C(=O)Nc2cccc(Cl)c2Cl)nn1-c1cc(OC(C)C)c(Cl)cc1Cl`, the result was inactive.

Consider `C[C@H](CO)N1C[C@H](C)[C@@H](CN(C)S(=O)(=O)c2ccc(F)cc2)Oc2ccc(NC(=O)Cc3ccccc3)cc2C1=O`, for which the result was inactive.

As for `O=C(/C=C/c1ccccc1)Nc1scc(-c2ccccc2)c1C(=O)O`, the outcome was inactive.

As to `Cn1cc(Cl)c(C(=O)OCC(=O)Nc2ccccc2)n1`, the outcome was inactive.

Take `CC(=O)Oc1ccccc1C(=O)C=Cc1cccc([N+](=O)[O-])c1`: the result was inactive.

In the case of `Cc1ccc(NC(=O)NC(=O)CN2CCC(C(N)=O)CC2)c(C)c1`, the result was inactive.

For the molecule `CCOC(=O)c1ccc2c(c1)nc(SCC(=O)N1CCCCC1)n2CC`, the outcome was inactive.

For `Cc1noc(C)c1S(=O)(=O)Nc1ccc2c(c1)CC(=O)N([C@@H](C)CO)C[C@@H](C)[C@@H](CN(C)S(=O)(=O)c1ccc(F)cc1)O2`, the result was inactive.

As for `Cc1noc(C)c1S(=O)(=O)Nc1ccc2c(c1)CC(=O)N([C@@H](C)CO)C[C@H](C)[C@@H](CN(C)S(=O)(=O)c1ccc(F)cc1)O2`, the result was inactive.

Take `Cc1cc(C(=O)Cn2nnc3ccccc3c2=O)c(C)n1-c1ccccc1F`: the outcome was inactive.

In the case of `Cc1c(C(=O)N2CCOCC2)sc2ncn(CC(=O)N3CCC(C)CC3)c(=O)c12`, the result was inactive.

With `COc1cccc(/C=N/NC(=O)CNC(=O)C(c2ccccc2)c2ccccc2)c1O`, the outcome was inactive.

For the molecule `C[C@@H](C(=O)NCc1ccccc1)N1C(=O)C2CC=CCC2C1=O` (some centres undefined), the outcome was inactive.

Turning to `Cc1ccc(C(=O)NCCN2C3=NC[C@H](Cc4ccc(O)cc4)N3C[C@H]2Cc2ccc(O)cc2)cc1Br`, the result was inactive.

`COc1ccccc1NS(=O)(=O)c1cccc(C(=O)NCC2(N3CCCCC3)CCCCC2)c1`: the result was inactive.

Regarding `COc1ccc(C2c3ccc(O)cc3Oc3ncn(Cc4ccco4)c(=N)c32)cc1OC` (centres undefined), the result was inactive.

On to `O=C(c1cc([N+](=O)[O-])ccc1N1CCOCC1)N1CCN(c2ccc([N+](=O)[O-])cc2)CC1`, for which the result was inactive.

As to `CCOc1ccc2nc(NS(=O)(=O)Cc3ccccc3)sc2c1`, the result was inactive.

As for `C[C@H](CO)N1C[C@H](C)[C@H](CN(C)Cc2ccc(Oc3ccccc3)cc2)Oc2c(NS(C)(=O)=O)cccc2C1=O`, the outcome was inactive.
